Results from PubChem BioAssay (NCI).
About 83,000 compounds went through this panel and 20% of them were active in at least one assay; those are over-represented in the sample as a whole.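 Assay: single dose, 48 h. Readout: percent growth (0 = no net growth; negative = cell death). Active: <10.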 Values without a mark were called inactive. The source made the active and inactive calls.

Tests used:
Assay in all cases: NCI-60 one-dose screen, 48 h (100 = growth as untreated, 0 = no growth, -100 = all killed)
Conditions in all cases: 10 µM unless noted
NCI-H23 lung = system: NCI-H23 lung
NCI-H226 lung = system: NCI-H226 lung
NCI-H322M lung = system: NCI-H322M lung
HOP-62 NSCLC = system: HOP-62 NSCLC
NCI-H460 lung = system: NCI-H460 lung
HOP-92 NSCLC = system: HOP-92 NSCLC
NCI-H522 lung = system: NCI-H522 lung
A549/ATCC NSCLC = system: A549/ATCC NSCLC
786-0 renal = system: 786-0 renal
COLO 205 colon = system: COLO 205 colon

SMILES | growth (NCI-H23 lung) | growth (NCI-H226 lung) | growth (NCI-H322M lung) [%] | growth (HOP-62 NSCLC) | growth (NCI-H460 lung) | growth (HOP-92 NSCLC) | growth (NCI-H522 lung) | growth (A549/ATCC NSCLC) | growth (786-0 renal) | growth (COLO 205 colon)
COc1ccc(-c2c(C#N)cnc(N)c2-c2nc3cc(C)c(C)cc3[nH]2)cc1 | 44.9% | 99.3% | 38.2 | 57% | 36% | 68% | 45.6% | 27.2% | 25.8% | 68.7%
CSc1nc(N)nc2c1ncn2C | 95.8% | 102% | 104 | 84.6% | 104% | 64.5% | 78% | 84.5% | 90% | 94.5%
COc1cc(C(=O)N2CCN(C(=O)c3cc(OC)c(OCc4ccccc4)cc3N)CC2)c(N)cc1OCc1ccccc1 | 86.8% | 122% | 99.3 | 108% | 115% | 86.1% | 103% | 107% | 104% | 115%
NN=C(c1ccc(Cl)cc1)c1ccc(Cl)cc1 | 94.3% | 108% | 123 | 108% | 111% | 97% | 106% | 82.2% | 104% | 110%
CCCN1C(=O)CSC1=Nc1ccc2cc3ccc(N=C4SCC(=O)N4CCC)cc3nc2c1 | 35.8% | 32.2% | 86.4 | 47.6% | 36.8% | 57.1% | 31.4% | 41.4% | 8.44% (active) | 36.8%
Cc1cc(O[C@@H]2O[C@@H](C)[C@H](O)[C@@H](O)[C@H]2O)c2c3c(c(O[C@@H]4O[C@@H](C)[C@H](O)[C@@H](O)[C@H]4O)cc2c1)C(=O)c1c(O)cccc1C3=O | 95.4% | 52.1% | 95.4 | 77.4% | 84.8% | 76.1% | 64.8% | 76.8% | 24.4% | 94.5%
CCOc1ccc(NC2=C(Cl)C(=O)c3ccccc3C2=O)cc1 | 39.6% | 101% | 105 | 95.1% | 97.9% | 78.6% | 62.7% | 97% | 94.7% | 108%
O=C(CNc1cccnc1)Nc1ccc(C(=O)/C=C/c2ccc(Cl)cc2)cc1 | 91.7% | 86.4% | 95.9 | 107% | 93.5% | 90.7% | 89.4% | 88.3% | 105% | 106%
COc1ccc(-c2ccc(NC(=O)Nc3cccc(C(F)(F)F)c3)c(C)n2)cc1 | 47.6% | 58.1% | 64.4 | 68% | 48.7% | 68.8% | 28.5% | 42.5% | 77.3% | 84.5%
O=C(Nc1ccc(-n2ccc3c(NC(=O)c4ccccc4)ncnc32)cc1)Nc1cccc(Cl)c1Cl | -13.7% (active) | -37.6% (active) | 43.9 | -32% (active) | -48.4% (active) | -21.1% (active) | -31.6% (active) | -69.6% (active) | 6.42% (active) | 15.9%
COc1ccc(/C(=C/c2cc(OC)c(OC)c(OC)c2)[N+](=O)[O-])cc1 | 24.1% | 3.77% (active) | 86.7 | 68.3% | 13% | -24.6% (active) | -37% (active) | 65.8% | -44.3% (active) | -51.5% (active)
ClC1c2ccccc2CCc2ccccc21 | 89.2% | 96.7% | 94.1 | 90% | 114% | 82.7% | 76.6% | 93.4% | 93.5% | 96.5%
Nc1nc(Cl)cc(NCc2ccc(CNc3cc(Cl)nc(N)n3)cc2)n1 | 75.7% | 70.8% | 102 | 48.8% | 115% | 92.9% | 49.8% | 87.2% | 101% | 103%
CCOC(=O)CSc1nnc(-c2cc3c([nH]c4ccccc43)c(-c3cccc(O)c3)n2)n1-c1ccc(C)cc1 | 97% | 100% | 95.2 | 88.3% | 103% | 48.9% | 47.1% | 98.5% | 88.7% | 95.1%
